About 83,000 compounds went through this panel and 20% of them were active in at least one assay; those are over-represented in the sample as a whole.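 Assay: single dose, 48 h. Readout: percent growth (0 = no net growth; negative = cell death). Active: <10.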 Active and inactive are the calls of the source.
Tested on: NCI-H460 lung
Test: NCI-60 one-dose screen, 48 h (100 = growth as untreated, 0 = no growth, -100 = all killed)
Conditions: 10 µM unless noted

Compound | growth
O=c1[nH]n(C(=S)N/N=C/c2ccccc2Cl)c(=O)c2ccccc12 | 14.5% (inactive)
Cn1cc(-c2nnc(N)nc2-c2c[nH]c3ccc(F)cc23)c2cccnc21 | 18% (inactive)
CN1CCN(Cc2ccc(C(=O)Nc3cccc(C#Cc4cccc5[nH]nc(N)c45)c3)cc2C(F)(F)F)CC1 | -25.3% (active)
Cc1ccccc1[C@H]1C(C(=O)c2ccc(Cl)cc2)C2(N[C@@H]1c1ccccc1)C(=O)Nc1ccc(Br)cc12 (stereo partly drawn) | 3.51% (active)
N#Cc1c(-c2cccc(Cl)c2Cl)cc(-c2ccc3ccccc3c2)[nH]c1=O | 13.4% (inactive)
NS(=O)(=O)c1ccc(-n2cc(-c3cccc(NC(=O)c4cc(C(F)(F)F)cc(C(F)(F)F)c4)c3)nn2)cc1 | 71.4% (inactive)
COc1ccc(C(=O)/C=C/c2ccccc2Cl)cc1S(N)(=O)=O | 103% (inactive)
O=C(/C=C/c1cccc(OCc2ccc(F)cc2)c1)c1nc2ccccc2[nH]1 | 76.8% (inactive)
Cc1cc(=O)oc2cc(OCCCOc3ccc(/C=C/C(=O)Nc4ccccc4N)cc3)ccc12 | 14.5% (inactive)
S=C(Nc1ccc(OCc2nc3ccccc3[nH]2)cc1)NC1CCCCC1 | 125% (inactive)
N#Cc1c(-c2ccccc2Cl)cc(-c2c[nH]c3ccccc23)[nH]c1=O | 65.9% (inactive)
CC1=C(C(=O)OCc2ccccc2)C(c2c(O)cc(O)cc2O)n2c(nc3ccccc32)N1 (stereo not drawn) | 29.6% (inactive)
CCOc1ccc(-c2c(C#N)c(-c3ccc(Cl)cc3)nc3n[nH]c(-c4ccc(Cl)cc4)c23)cc1OC | 42.3% (inactive)

From PubChem BioAssay (NCI)
